{"source": "PubChem BioAssay AID2284117", "about": "(EPA ToxCast)", "note": "The source made the active and inactive calls. How the source made its calls: active means hit-call score of the fitted dose curve at least 0.9, where 1 is the maximum; inactive means score below 0.9."}
{"target": "human PDE4A1A Phosphodiesterase, PDE4A (gene 5141) (UniProt P27815)", "sequence (P27815 whole entry, looked up)": "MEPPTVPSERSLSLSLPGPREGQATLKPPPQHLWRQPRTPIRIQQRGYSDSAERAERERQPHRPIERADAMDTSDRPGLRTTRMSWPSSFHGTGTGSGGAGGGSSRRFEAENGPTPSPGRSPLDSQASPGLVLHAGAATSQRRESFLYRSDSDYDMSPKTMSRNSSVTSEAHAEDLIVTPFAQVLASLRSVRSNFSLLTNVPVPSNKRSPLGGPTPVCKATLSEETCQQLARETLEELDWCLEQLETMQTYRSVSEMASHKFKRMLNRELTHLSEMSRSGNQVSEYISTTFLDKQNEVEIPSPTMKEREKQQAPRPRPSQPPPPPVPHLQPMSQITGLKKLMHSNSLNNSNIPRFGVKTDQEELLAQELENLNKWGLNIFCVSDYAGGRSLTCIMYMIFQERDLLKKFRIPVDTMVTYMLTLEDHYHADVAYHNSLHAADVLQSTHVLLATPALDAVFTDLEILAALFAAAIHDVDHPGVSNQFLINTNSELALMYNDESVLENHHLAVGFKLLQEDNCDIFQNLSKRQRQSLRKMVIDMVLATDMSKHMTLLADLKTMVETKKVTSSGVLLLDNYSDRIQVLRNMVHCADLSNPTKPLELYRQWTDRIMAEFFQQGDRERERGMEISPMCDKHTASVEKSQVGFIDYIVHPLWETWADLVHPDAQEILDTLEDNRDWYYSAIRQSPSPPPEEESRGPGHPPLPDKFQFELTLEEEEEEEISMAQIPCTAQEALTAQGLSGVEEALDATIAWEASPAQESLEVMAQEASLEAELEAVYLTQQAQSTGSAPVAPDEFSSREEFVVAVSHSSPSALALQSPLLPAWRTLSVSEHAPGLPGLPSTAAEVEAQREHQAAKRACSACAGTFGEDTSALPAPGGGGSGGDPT", "assay": "ERF_FR_ENZ_hPDE4A: Eurofins (ERF) Enzymatic LeadHunter Assay for human PDE4A1A Phosphodiesterase", "procedure": "ERF_FR_ENZ_hPDE4A is a biochemical, single-readout assay that uses extracted gene-proteins in a cell-free assay. Measurements were taken 0.33 hour after chemical dosing in a 96-well plate. See PDE4A1A Human Phosphodiesterase Enzymatic Assay, Cerep.ERF_FR_ENZ_hPDE4A is an assay component calculated from the ERF_FR_ENZ_hPDE4A assay. It is designed to measure enzyme activity using a type of enzyme reporter as detected by scintillation counting with radiometry technology.Data from the assay component ERF_FR_ENZ_hPDE4A was analyzed at the assay endpoint, ERF_FR_ENZ_hPDE4A, in the positive analysis fitting direction relative to DMSO as the negative control and baseline of activity. Using a type of enzyme reporter, loss-of-signal activity can be used to understand changes in enzymatic activity as they relate to gene PDE4A. To generalize the intended target to other relatable targets, this assay endpoint is annotated to the phosphodiesterase intended target family, where the subfamily is cyclic nucleotide signaling.\nHuman cells are incubated for 10 minutes at room temprature with [3H]cAMP + cAMP (0.5uM) as sunstrate and Nitrendipine as control inhibitor. Test Sample Requirements: Minimum for 1) Screen: 60 ul of 10 mM stock -OR- 1 mg (pre-weighed) for 10 uM final testing. 2) Dose Response: 90 ul of 10 mM stock -OR- 1 mg (pre-weighed) for a top concentration at 10 uM."}
{"compound": "COc1cc(CCC(=O)CC(=O)CCc2ccc(O)c(OC)c2)ccc1O", "AC50": "2660 nM (active)"}
